# Only some compounds are listed: those with a hit (about 1.9% of all), similar ones and a draw of the others.
# PABP polyA inh = PABP poly(A) RNA binding inhibitors, primary screen, biochemical, fluorescence polarization, uHTS; Polyadenylate-binding protein 1 (Homo sapiens), P11940; inhibition, % at 35 µM; 290,000 compounds, 1% hits; AID 2014, 2009;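 note: calls also rest on retests at 20 µM and on dose response follow-up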
# PERK inh = block of dimerizer-induced PERK translation repression, primary screen, PERK inhibitor project, CHO PERK-DD cells, SEAP luminescence, HTS. Eukaryotic translation initiation factor 2-alpha kinase 3 (Homo sapiens), Q9NZJ5. CHO PERK-DD fusion, SEAP luminescence translation reporter. inhibition, % at 5.6 µM. 220,000 compounds, 0.17% hits. AID 1416, 2008;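 active = inhibition above the mean inhibition of all tested compounds plus 3 SD, set separately per screening campaign, cut at about 2.9% in these data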;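 note: PERK kinase domain activated by AP20187 dimerizer at 100 nM; 0% = DMSO with dimerizer and 100% = rapamycin at 8.4 µM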
# MLLE-PAM2 inh = inhibitors of PABP1 MLLE–PAM2 peptide binding, primary screen, biochemical, fluorescence polarization, FITC-PAM2, GST-MLLE; AID 588489, 2011; 360,000 compounds, 0.36% hits; Polyadenylate-binding protein 1 (Homo sapiens), P11940; inhibition, % at 20 µM; in the data active = inhibition above about 35%, passing the limit was not always enough;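 note: plate controls were DMSO wells with GST-MLLE for no effect and wells lacking GST-MLLE protein for full effect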
# GRK2 aptamer HTS = compounds blocking aptamer binding on GRK2 – biochemical, human GRK2, bead flow cytometry, HTS, primary screen | Beta-adrenergic receptor kinase 1 (Homo sapiens), P25098 | FAM-aptamer displacement from GRK2 | inhibition of aptamer binding, % at 10 µM | 330,000 compounds, 0.59% hits | AID 488847, 2010;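 active = inhibition of aptamer binding above 40%, roughly 3 SD of noise, on plates passing a quality check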;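 note: median bead fluorescence of bound FAM aptamer so fluorescent compounds give negative values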
# eIF4H inh = human eIF4H binding inhibitors, primary screen, translation initiation inhibitor project, biochemical, uHTS, fluorescence polarization | Eukaryotic translation initiation factor 4H (Homo sapiens), Q15056 | eIF4H fluorescence polarization binding assay | 290,000 compounds, 0.94% hits | inhibition, % at 35 µM;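 note: calls also rest on retests at 20 µM and on dose response follow-up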
# The depositor's hits bear a star; ? = inconclusive; · = not tested or not shown; + = active, no number. Unless noted, the rule behind the calls is not given here.
SMILES,PABP polyA inh,PERK inh,MLLE-PAM2 inh,GRK2 aptamer HTS,eIF4H inh
CC(=O)Nc1ccc(SC[C@H](Cc2ccccc2)N2CC[C@@H](C(C)(C)C)CCC2=O)cc1,·,·,41.7*,10.0,·
Cc1ccc(NC2OC(CO)C(O)C2O)cc1[N+](=O)[O-] (stereo not drawn),40.8,0.4,10.1,1.0,-0.8
CCc1ccc(S(=O)(=O)NC(=S)NC2CCCCC2)cc1,2.8,-0.1,42.8*,0.0,-13.5
O=c1c(C=Nc2cccc(C(F)(F)F)c2)c[nH]n1-c1cccc(Cl)n1,5.9,4.3*,-4.3,0.0,-2.5
C=CCn1c(SCC(=O)c2ccc(CNC(C)=O)o2)nc2scc(C3CC3)c2c1=O,27.9,-0.9,-47.2,3.0,77.2*
Cc1nn(-c2cccc(Cl)c2)c2nc(-c3ccco3)cc(C(=O)O)c12,98.1*,-0.5,20.8,1.0,79.6*
COc1ccc(/C=N/Nc2nnc(Cc3ccccc3)c(=O)[nH]2)cc1OC,1.1*,0.3,0.8,1.0,?
Cc1ccc(C(=O)NC(=S)Nc2c(C)ccc3nsnc23)cc1,2.7,0.4,17.7,0.0,2.0
O=C1N=C(N2CCOCC2)S/C1=C1\C(=O)N(Cc2ccccc2)c2ccc(Br)cc21,-0.5,·,·,·,-10.2
Cc1ccc(Sc2ncccc2O)cc1,·,·,9.6,4.0,·
S=C(NCCCCN(Cc1ccc(Cl)cc1)c1ccc(Br)cn1)NCCCc1cnc[nH]1,·,·,-5.7,·,·
Cc1cc2cc(C(c3nnnn3Cc3ccco3)N3CCc4ccccc4C3)c(=O)[nH]c2cc1C (stereo not drawn),85.1*,-0.1,1.4,17.0,62.7*
CCCCCCSc1cccc(-c2nc3ccc(Cl)cn3c2NCc2ccccc2)c1,·,·,-3.2,·,·
COc1ccc2c(CC(=O)OCC(=O)Nc3ccc(C)cc3)coc2c1,·,·,9.9,44.0*,·
COc1ccc([C@@H]2C[C@H]3[C@@H](CN2S(=O)(=O)c2ccccc2)C(=O)C[C@@H](c2ccc(C)cc2)N3S(=O)(=O)c2ccc(C)cc2)cc1,·,·,-2.7,·,·
O=C(NCc1ccco1)C1CC(c2ccc(C(F)(F)F)cc2)=NO1 (stereo not drawn),·,·,-10.9,4.0,·
O=C1CC(=O)Nc2cc(S(=O)(=O)N3CCN(c4ccc([N+](=O)[O-])cc4)CC3)ccc2N1,16.1,·,-8.9,5.0,70.0*
COc1ccc(NC(=O)CSc2nc3c(c(=O)n2C)SCC3)cc1OC,9.7,·,-5.2,1.0,-6.4
CN(Cc1ccccc1)C(=O)c1[nH]cnc1C(=O)N[C@@H](CCCCNC(=O)OC(C)(C)C)C(=O)OC(C)(C)C,5.1*,0.2,3.5,·,84.5*
Cc1c(C(=O)N2CCCC2)c(S(=O)(=O)Nc2cccc(Br)c2)c(C)n1C,5.2,·,-2.7,1.0,-1.6
CCOc1cc(C2NC(=S)NC(C)=C2C(=O)Nc2ccc(OC)cc2)ccc1O (stereo not drawn),-7.5,3.4*,-124.3,0.0,4.6
CCOC(=O)c1c(C)oc2ccc(O)cc12,0.2,3.4*,0.3,0.0,-6.3
O=C(CSc1nc2ccccc2n1CCc1ccccc1)c1ccc(O)c(O)c1,93.6*,1.3,-98.9,·,89.9*
N=c1c(C(=O)NCc2ccco2)cc2c(=O)n3ccccc3nc2n1CCc1ccccc1,60.3*,-0.5,-10.0,1.0,59.2*
Cn1c(=O)[nH]c(=O)c2c1nc(N1CCCCC1)n2CCCSc1nnnn1-c1ccccc1,50.3*,-1.4,10.6,3.0,+
SMILES,PABP polyA inh,PERK inh,MLLE-PAM2 inh,GRK2 aptamer HTS,eIF4H inh
CC(=O)N1C[C@H]2CON(C)[C@H]2C[C@H]1c1cccc(-c2ccc(C#N)cc2)c1,·,·,10.0,·,·
CCCCCCOc1ccc(-c2ccc(C#N)cn2)cc1,16.7,3.1*,-10.5,0.0,-11.0
COc1ccccc1NC(=O)CCC(=O)OCc1ccc(Br)cc1,2.6,1.0,1.8,3.0,7.3
CC(NCCN(C)C)C(=O)C12CC3CC(CC(C3)C1)C2 (stereo not drawn),9.2,1.5,-10.5,0.0,-9.0
Cc1ccc(NC(=O)Cn2c(=O)oc3ccccc32)c(C)c1,-5.0,·,-1.7,3.0,0.1
CC1CCCN(S(=O)(=O)c2ccc(C(=O)NC(C)c3ccccc3)cc2)C1 (stereo not drawn),·,·,-57.4,·,·
O=C(Nc1ccc(N2CCOCC2)cc1)c1ccc2nc(-c3ccco3)c(-c3ccco3)nc2c1,-1.9,-0.1,12.4,0.0,15.3
O=C(/C=C/c1ccco1)Nc1scc(-c2ccccc2)c1C(=O)O,67.2*,1.9,1.1,11.0,79.4*
COc1ccc(F)cc1-c1cc(C(=O)NC2CCCCC2)[nH]n1,·,·,6.0,·,·
N=C1S/C(=C\c2ccco2)C(=O)N1c1ccc2c(c1)OCO2,39.9*,0.9,-11.3,4.0,91.0
C=CCc1ccc(OCC(O)COc2ccc(CC=C)cc2OC)c(OC)c1,72.1*,-0.7,-12.2,0.0,?
CC(=O)c1cccc(-c2ccnc3c2CC(C(=O)Nc2ccc(C(C)C)cc2)O3)c1 (stereo not drawn),·,·,0.7,·,·
Cc1cccc(NC(=O)CSc2ccc(-c3ccco3)nn2)c1C,15.0*,-0.1,12.5,0.0,77.6*
[O-][n+]1c2ccccc2[n+]([O-])c2cc(O)ccc21,78.1*,·,8.3,31.0,105.6*
CN(C(=O)C1CCC(=O)N(Cc2ccccc2F)C1)C1CCOCC1 (stereo not drawn),-6.5,·,3.2,1.0,-4.7
CN(C(=O)c1ccccc1C(=O)OCC(=O)Nc1ccccc1)c1ccccc1,·,·,10.9,0.0,·
CC(NC(=O)C(Cc1ccccc1)=NO)c1ccccc1 (stereo not drawn),·,·,9.9,·,·
CC1(C)CC(NC(=O)C(Cl)(Cl)Cl)CC(C)(C)N1,12.8,0.6,6.5,0.0,-4.3
S=C1Nc2ccccc2CS1,·,·,34.4,·,·
CNC(=O)OCc1nc(SC2CCCCO2)n(C)c1COC(=O)NC (stereo not drawn),·,·,-95.1,·,·
COc1ccc(NC(=S)Nc2cccc(Cl)c2)cc1OC,18.2,-0.1,36.8*,11.0,4.5
Cc1ccc2c(c1C)NC(C)CC2C (stereo not drawn),-1.2,3.4*,0.2,1.0,-2.7
CCOC(=O)C1CCCN(C(=O)C2(c3ccc(Cl)cc3)CCCC2)CC1 (stereo not drawn),·,·,-3.5,·,·
COc1cc2c(c(OC)c1OC)-c1ccc(SC)c(=O)cc1C(NC=O)CC2 (stereo not drawn),·,·,-0.3,·,·
S=C(Nc1ccc(-c2nc3ccccc3[nH]2)cc1)Nc1cccnc1,8.6,·,25.8,0.0,12.2

# From PubChem
